Screening results (PubChem BioAssay)
Sampled rows, rich in hits. Any-hit rate of the full collection: about 12%.
G9a block = inhibitors of human histone lysine methyltransferase G9a; Q96KQ7; G9a H3K9 monomethylation, AlphaScreen, 2 h; Potency, µM (doses to about 102 µM), for the others: at the top dose activity, negative = inhibition, usual class: inhibitors; 350,000 compounds, 8.8% hits; AID 504332; further: on the % scale 0 is the no-effect control and ±100 the full control effect; nearly all actives have a fitted effect of over 75% in size
Target sequence (Q96KQ7 913-1193 limits assumed): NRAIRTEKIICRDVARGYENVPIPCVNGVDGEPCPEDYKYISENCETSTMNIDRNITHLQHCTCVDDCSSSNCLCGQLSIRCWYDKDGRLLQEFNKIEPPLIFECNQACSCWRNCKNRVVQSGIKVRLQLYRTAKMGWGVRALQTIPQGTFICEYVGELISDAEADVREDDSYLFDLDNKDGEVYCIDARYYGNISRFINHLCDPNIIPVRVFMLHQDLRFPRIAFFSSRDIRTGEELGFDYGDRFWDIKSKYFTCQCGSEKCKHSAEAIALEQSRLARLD
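Quantitative HTS format: methyltransferase activity on a biotin-tagged H3K9 peptide is measured by AlphaScreen, using a rabbit anti-monomethyl-H3K9 antibody with streptavidin donor and anti-IgG acceptor beads. Final levels are 20 nM enzyme, 500 nM peptide, 20 uM SAM; 2 h RT.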
HP1b binding inh = blocks HP1-beta chromodomain binding to methylated histone tails; AID 540317; AlphaScreen HP1-beta / biotin-H3K9me3 peptide binding; 390,000 compounds, 0.56% hits; Potency, µM (series often up to 114 µM), for inactives: top-dose activity change, negative = inhibition, usual class: inhibitors; further: nearly all actives have a fitted effect of over 70% in size
Target sequence (P83916 whole entry, looked up): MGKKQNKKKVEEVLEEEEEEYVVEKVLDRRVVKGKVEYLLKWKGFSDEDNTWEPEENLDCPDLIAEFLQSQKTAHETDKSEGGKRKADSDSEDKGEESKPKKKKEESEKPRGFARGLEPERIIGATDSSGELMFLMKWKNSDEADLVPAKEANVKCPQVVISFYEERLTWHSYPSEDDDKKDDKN
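HP1-beta protein (50 nM final) preincubated 30 min at room temperature with biotinylated H3(1-18)K9me3 peptide (50 nM) in PBS pH 7.4, 0.01% Tween-20, then compound added for 30 min. AlphaScreen streptavidin donor/nickel chelate acceptor beads (10 ug/mL final), 30 min dark, luminescence read.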
Sfp PPTase inh = Sfp phosphopantetheinyl transferase inhibition. Biochemical Sfp PPTase activity, qHTS. AID 1490. Potency, µM, without a hit: largest response in the series, negative = inhibition, actives largely listed as inhibitors. Q9F4F7. 310,000 compounds, 3.5% hits;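 further: the enzyme is Sfp with the accession as filed and its product quenches rhodamine fluorescence; 0% = enzyme reaction without inhibitor and -100% = no enzyme wells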
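Buffer: 50 mM Hepes-Na pH 7.6, 10 mM MgCl2, 0.01% Nonidet P-40, 0.01% BSA. Enzyme 15 nM, pre-exposed to compound 15 min; substrates then added and fluorescence change tracked over 30 min.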
BAZ2B block = BAZ2B (human) inhibition; Q9UIF8; AlphaScreen BAZ2B-H3K14Ac peptide displacement; Potency, µM (top dose mostly 114 µM), for the others: top-dose activity change, negative = inhibition, hits mostly inhibitors; 360,000 compounds, 4.4% hits; AID 504333; further: on the % scale 0 is the no-effect control and ±100 the full control effect; nearly all actives have a fitted effect of over 60% in size
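Multi-concentration screen (max 110 uM) measuring displacement of acetylated histone H3 peptide from BAZ2B by AlphaScreen, using 50 nM protein, 50 nM peptide and 10 ug/mL streptavidin donor plus Ni-chelate acceptor beads.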
JMJD2A Tudor = blocks the human JMJD2A Tudor domain; O75164; AlphaScreen JMJD2A-Tudor / H3K4me3 peptide binding; 390,000 compounds, 4.4% hits; AID 504339; Potency, µM (doses to about 114 µM), without a hit: top-dose activity change, negative = inhibition, hits mostly inhibitors; further: on the % scale 0 is the no-effect control and ±100 the full control effect; nearly all actives have a fitted effect of over 50% in size
TDP1 inh = TDP1 (human) enzyme inhibition | Q9NUW8 | recombinant TDP1, AlphaScreen DNA substrate cleavage | 350,000 compounds, 0.28% hits | AID 485290 | Potency, µM (titrated, usually from 130 µM), for the others: at the top dose activity change, negative = inhibition, most hits filed as inhibitors; further: on the % scale 0 is the no-effect control and ±100 the full control effect; nearly all actives have a fitted effect of over 40% in size
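Signal: AlphaScreen proximity between streptavidin donor and anti-FITC acceptor beads on intact substrate. Reaction: Tdp1 1 nM, substrate 15 nM final, 5 min RT after 15 min compound preincubation.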
* hit, by the source's call; ? = inconclusive; · = no result shown; [ ] = remark or other dose. The call rests on the fitted dose curve; in most records, active means well fitted curve in the direction sought with a large enough effect; inconclusive means small, poorly fitted or top-dose-only effect, or another doubt; inactive means no such curve, though single readings can be large; an effect the other way counts as inactive or inconclusive. Potency means the concentration at half of the fitted maximal effect.

SMILES	G9a block	HP1b binding inh	Sfp PPTase inh	BAZ2B block	JMJD2A Tudor	TDP1 inh
COc1ccccc1-c1ocnc1C(=O)Nc1ccc(N2CCOCC2)cc1N1CCOCC1	50µM*	-13%	-14%	-15%	?	8%
Cc1ccc(NC(=O)CS(=O)CC(=O)N(c2ccc(C)cc2)C(C)C(=O)NC2CCCCC2)cc1 (centres undefined)	18µM*	41%	-2%	16%	-3%	-4%[56.1 µM]
Nc1c(N=Nc2ccc(-c3ccc(N=Nc4cc(S(=O)(=O)O)c5ccccc5c4N)cc3)cc2)cc(S(=O)(=O)O)c2ccccc12	3.5µM*	·	45µM*	·	·	20%
Cc1ccc(S(=O)(=O)N2CCOCC2)cc1NC(=O)c1cc([N+](=O)[O-])ccc1N1CCOCC1	56µM*	-6%	·	-6%	-25%	·
O=C(COC(=O)CCc1ccccc1)NNC(=O)c1ccccc1	·	31%[57 µM]	·	·	3%	-3%
O=C(Nc1ccc(O)cc1)/C(=C\C=C\c1ccccc1)NC(=O)c1ccccc1	?	2%	19%	?	-35%	7%
O=[N+]([O-])c1ccccc1CS(=O)(=O)c1ccccc1	-18%[12.7 µM]	10%	·	1%	-11%	·
CC(=O)c1cccc(NC(=O)CCn2nc(C)c(S(=O)(=O)N3CCCCC3)c2C)c1	39%[59 µM]	51%	·	?	1%	-1%
COc1ccc(N2CCN(C(=O)CSc3n[nH]c(-c4ccccc4)n3)CC2)cc1	16µM*	9%[57 µM]	·	-26%	-34%	5%
C=CC(=O)Nc1cccc(Oc2ncnc3[nH]cc(-c4cnc5ccccc5c4)c23)c1	·	22%	·	·	-11%	1%
COc1ccc(-c2cc3nc(C4CCN(C(=O)OC(C)(C)C)CC4)c(C(=O)Nc4cc(Cl)cc(Cl)c4)cn3n2)cc1	-1%[59 µM]	35%	·	-1%	-23%	1%
COC(=O)Cc1ccc(NC(=S)Nc2ccc(N3CCOCC3)cc2)cc1	?	-8%	-17%	-19%	-19%	-3%
O=S(=O)(c1cccc2nsnc12)N1CCOCC1	1%	22%	3%	-8%	3%	3%
Cc1cc(C)nc(SCC(=O)N2CCC(C(N)=O)CC2)n1	11%[12.7 µM]	38%	7%	-1%	-8%	2%
CCOCCCn1c(=S)[nH]c2cc(C(=O)N3CCOCC3)ccc2c1=O	?	17%	79µM*	?	22µM*	7%
CC(=O)N1CCN(c2ccccc2NC(=O)c2ccc(Br)o2)CC1	-7%	13%	20%	-4%	2%	6%
CCCCN(C)Cc1cc(=O)oc2ccc3ccccc3c12	159%	106%	-8%	71%	116%	·
O=C(Nc1ccc(F)cc1)N1CCN(c2ncccn2)CC1	4%	26%	15%	9%	-4%	6%
Cc1noc(C)c1-c1nc(NCc2cccs2)c2ccccc2n1	-46%[0.501 µM]	·	71µM*	·	·	·
O=C(Cn1nc(-c2cccc(Cl)c2)ccc1=O)NCC1COCCO1 (centres undefined)	-5%	41%	·	79µM*	3%	0%
CCc1ccc(NC(=S)Nn2cnnc2)cc1	7.9µM*	?	14µM*	-26%	79µM*	3%
CNCCCCOc1ccccc1Cc1ccccc1	-6%[59 µM]	·	4%	-10%	·	6%
O=C(O)/C=C/C(=O)NNC(=O)c1ccc(Br)cc1	25µM*	32%	-11%	-2%	-7%	3%
CC(C)(C)c1nn2cnnc2n(/N=C/c2cccc3ccccc23)c1=O	-14%	26%	-1%	-4%	-19%	1%
O=S(=O)(c1cccc(-c2n[nH]c(=S)o2)c1)N1CCOCC1	14µM*	-22%	25µM*	-13%	?	·
SMILES	G9a block	HP1b binding inh	Sfp PPTase inh	BAZ2B block	JMJD2A Tudor	TDP1 inh
C=CCNC(=S)NC(=O)c1csc([N+](=O)[O-])c1	25µM*	-15%	56µM*	-21%	-31%	-2%
Cc1c(C)n(C)c2ccc(C(=O)Nc3cccc4ccccc34)cc12	50µM*	?	-11%	?	?	12%
Cn1c(CNS(=O)(=O)c2ccc(Cl)cc2)n[nH]c1=S	?	33%	-1%	9%	6.3µM*	0%
Cc1cc(O)c(/C=N/Nc2cccc(Cl)c2)c(=O)o1	2.2µM*	36%	-15%	-7%	-26%[11.4 µM]	12%
COC(=O)C(NNc1ccccc1C)(NC(=O)c1ccc(F)cc1)C(F)(F)F (centres undefined)	3.2µM*	?	10%	-6%	?	11%
CN1CCN(CCCNC(=O)c2ccc(/C=C3/Sc4ccccc4N(Cc4cccc(Cl)c4)C3=O)cc2)CC1	40µM*	-14%	50µM*	?	?	5%
Cc1ccc(NS(=O)(=O)c2cc(-c3cnc(C4CC4)o3)ccc2C)cc1Cl	-2%[59 µM]	17%	·	-34%	?	6%
Cc1ccc(NC(=O)CSc2nc3ccccc3nc2Cc2ccccc2)c(Cl)c1	-21%[59 µM]	6%[57 µM]	·	4%	-12%	5%
COCCN1C(=S)N[C@@H](c2ccccc2)C(C(=O)OC)=C1C	21%[12.7 µM]	·	11%	?	·	·
CN(C)c1ccc(-c2cncnc2NCc2cccnc2)cc1	12%[0.501 µM]	·	-14%	·	·	·
COc1ccc(OCC(=O)NCCNC(=O)c2cccnc2)cc1	1%	-19%	20%	3%	-15%	0%[0.0935 µM]
COc1ccc(OCC(=O)N/N=C/c2cccc3cccnc23)cc1	·	19%	·	·	79µM*	·
CC(C)(C)c1nnc(NC(=S)Nc2ccccc2)s1	12%	-3%	13%	?	-16%	4%
N#CC1=C(N)NC(=S)C(C(N)=O)C1c1ccc([N+](=O)[O-])cc1 (centres undefined)	·	7%	1µM*	-34%	89µM*	11%
O=C(NC(=S)Nc1ccc(O)cc1)C1CCCC1	-3%[12.7 µM]	24%	·	-5%	-24%	0%
O=C(CN1C(=O)C(=O)N(CCC2=CCCCC2)C1=O)c1c[nH]c2ccccc12	·	2%	·	·	-27%	4%
CCC(=O)Nc1cc2c(cc1Cl)-c1ccccc1C2	·	12%	·	·	-12%	·
C=CC[C@@H]1C=C[C@H](Oc2ccc(C)cc2)[C@H](COC(=O)NCc2cccc3ccccc23)O1	·	·	5%	·	·	8%[21 µM]
CCC1CCC2(CC1)NNC(=S)NN2	2µM*	-66%	56µM*	?	50µM*	6%
CCOc1ccc(C2C=C(c3ccc(C)cc3)Nc3ncnn32)cc1 (centres undefined)	28µM*	·	-30%	12%	·	8%
Brc1cccc(OCCN2CCOCC2)c1	8.9µM*	?	-17%	50µM*	5.6µM*	·
COc1cccc(C2C3=C(N=c4s/c(=C\c5ccc(OCC(=O)O)cc5)c(=O)n42)c2ccccc2CC3)c1 (centres undefined)	20µM*	-11%	56µM*	50µM*	45µM*	·
CCC1CCc2nc3sc(C(=O)Nc4ccc(F)cc4F)c(N)c3cc2C1 (centres undefined)	2%[59 µM]	41%	·	-2%	-5%	·
COc1ccc(/C=C2\SC(=S)N(CCC(=O)Nc3cccc(O)c3)C2=O)cc1	·	9%	-3%	1%	-16%	·
